The values below come from the supplement of paper PMC6555819.

Assay in all cases: PBM binding z-score (relative to random genomic background probes); higher = stronger binding; sequences stand for … in GC…GCGATTGACAGCGTAGAATGAAGG
In assay [1] the test system is PPARg:RXRa DBDmut IVT, anti-RXR (DBD mutation: RXRa K156A/R161A, NR concentration 270 nM, RXRa partner concentration 90 nM). A digest of the protocol: (§1)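 Custom Agilent 4×180K protein-binding microarrays carried double-stranded probes. Their 34-nt variable regions held direct-repeat seeds, single-nucleotide variants, half-site ablations and random human genomic background sequences. Arrays were incubated 1 h with ligand-free nuclear receptor dimers in PBS pH 7.4, 2% milk, 0.02% Triton X-100, 1 mM DTT, 0.2 mg/mL BSA and 0.4 mg/ml salmon testes DNA. Antibodies against each partner (one per run) detected binding, and scanned fluorescence was regression-normalized. Binding z-scores use random background probes as reference.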

Assay [2] concerns PPARg:RXRa IVT, anti-PPARg (NR concentration 270 nM, RXRa partner concentration 90 nM). A digest of the protocol: as §1
The subject of assay [3] is PPARg DBDmut:RXRa IVT, anti-PPARg (DBD mutation: PPARg1 K132A/R137A, NR concentration 270 nM, RXRa partner concentration 90 nM). A digest of the protocol: as §1
The subject of assay [4] is PPARg DBDmut IVT, anti-PPARg (DBD mutation: PPARg1 K132A/R137A, NR concentration 270 nM). Summed up:
as §1

Assay [5] concerns PPARg homodimer (NR concentration 180 nM). Summed up:
as §1

The subject of assay [6] is PXR:RXRa (NR concentration 270 nM, RXRa partner concentration 90 nM). Summed up: as §1
Assay [7] has as its system PXR homodimer (NR concentration 270 nM). Summed up: as §1
For assay [8], the system named is RARa:RXR (NR concentration 270 nM, RXRa partner concentration 90 nM). A digest of the protocol: as §1
In assay [9] the test system is RARa homodimer (NR concentration 270 nM). A digest of the protocol:
as §1

Assay [10] concerns RARb:RXRa (NR concentration 270 nM, RXRa partner concentration 90 nM). Summed up:
as §1

Assay [11] has as its system RARb homodimer (NR concentration 270 nM). Summed up: as §1
In assay [12] the test system is RARg:RXRa (NR concentration 270 nM, RXRa partner concentration 90 nM). A digest of the protocol:
as §1

Assay [13] relates to RARg homodimer (NR concentration 270 nM). Summed up:
as §1

Assay [14] has as its system RXRa DBDmut IVT, anti-RXR (DBD mutation: RXRa K156A/R161A, NR concentration 90 nM). A digest of the protocol: as §1
In assay [15] the test system is RXRa homodimer (NR concentration 180 nM). A digest of the protocol: as §1
The subject of assay [16] is THRa:RXRa (NR concentration 90 nM, RXRa partner concentration 90 nM). A digest of the protocol: as §1
For assay [17], the system named is THRa homodimer (NR concentration 90 nM). A digest of the protocol:
as §1

For assay [18], the system named is VDR homodimer (NR concentration 270 nM). A digest of the protocol: as §1

With CCTTTCGGGTCAAGGTTATAGCACGGGTGGTACG, the PBM binding z-score in assay [1] was 1.96; in assay [2], 3.48; in assay [3], 0.691; in assay [4] it was 0.648; in assay [5] it was 2.93; in [6], 3.67. Further, the PBM binding z-score in assay [7] worked out at 0.171; in [8], 4.51; in assay [9] it was 0.494; in assay [10], 4.3; in [11] it was 3.76; in [12], 5.07. The PBM binding z-score in assay [13] turned out to be 5.07; in assay [14], 2.03; in assay [15], 5.56; in assay [16], 3.97; in [17] it was 3.16; in [18], 1.97.

For CATACAGGGTCTGCTAGGCCAGAGTAGGGACGGC, the PBM binding z-score is -0.963 in [1]; -0.162 in [2]; -0.142 in [3]; -0.562 in assay [4]; 0.266 in [5]; -0.649 in assay [6]. For the same sequence, the PBM binding z-score in assay [7] was -0.0998; in assay [8] it was -0.482; in assay [9] it was 0.212; in assay [10], 0.183; in assay [11], -0.0672; in assay [12], -0.0355. Further, the PBM binding z-score in assay [13] is 0.276; in assay [14], -0.952; in assay [15] it was 0.034; in assay [16] it was 0.13; in [17] it was -0.32; in assay [18], -0.486.

GTACCAAGGTGAATAGGTCGTCGATGAGTAGGCG: the PBM binding z-score is 1.91 in assay [1]; 2.77 in assay [2]; -0.404 in assay [3]; -0.279 in [4]; 0.976 in assay [5]; 0.807 in assay [6]. Also, the PBM binding z-score in assay [7] is -0.119; in assay [8], 1.9; in assay [9], 0.0363; in assay [10] it was 2.18; in assay [11] it was 2.07; in assay [12] it was 2.91. Moreover, the PBM binding z-score in assay [13] is 1.67; in assay [14] it was -0.36; in assay [15], 2.1; in assay [16] it was 2.11; in assay [17], 0.363; in [18], -0.13.

As to ATCTCTAGGTAAGACTCAGTTTAGTGAAGAACGC, the PBM binding z-score came to 2.06 in [1]; 1.06 in assay [2]; 1.01 in [3]; 0.79 in [4]; 0.494 in assay [5]; 0.177 in assay [6]. In addition, the PBM binding z-score in assay [7] was determined as 0.554; in assay [8] it was 0.162; in assay [9], 1.22; in [10] it was 0.222; in assay [11], 0.134; in assay [12] it was 0.228. Further, the PBM binding z-score in assay [13] was 0.235; in assay [14], 0.443; in [15], -0.191; in assay [16], 0.364; in assay [17], 0.619; in [18], 0.252.

As for ACCTCTAGGTAAAGATAGTTCAGTGAATGCAAAT, the PBM binding z-score was 2.21 in [1]; 1.04 in assay [2]; -0.152 in assay [3]; 0.355 in [4]; -0.326 in assay [5]; 0.747 in [6]. For the same sequence, the PBM binding z-score in assay [7] was 0.128; in assay [8], 0.271; in assay [9] it was -0.309; in assay [10], 0.426; in assay [11], 0.723; in assay [12], 0.4. In addition, the PBM binding z-score in assay [13] was 0.505; in assay [14], 0.0276; in assay [15], 0.0359; in assay [16], 0.533; in assay [17] it was -0.346; in assay [18], 0.268.

In the case of ATCGAAAGGTAGAAGGTGAGTATACCCACCCGAA, the PBM binding z-score in assay [1] is -0.39; in assay [2], 0.667; in assay [3] it was 1.35; in assay [4], -0.025; in [5], 0.231; in assay [6] it was 0.0568. Also, the PBM binding z-score turned out to be 0.241 in assay [7]; 0.388 in assay [8]; 0.608 in assay [9]; 0.615 in assay [10]; 0.237 in [11]; 0.633 in assay [12]. Besides, the PBM binding z-score in [13] was 0.664; in assay [14], -0.929; in [15], 0.752; in assay [16] it was 0.231; in assay [17] it was -0.265; in [18], -0.279.

Take TGAGTGAGGTTAAAGATCAGGGAACGTGGCGTCG: the PBM binding z-score in assay [1] is 0.116; in assay [2], 1.91; in assay [3], 0.365; in assay [4], 0.826; in assay [5], 1.29; in assay [6], 2.13. For the same sequence, the PBM binding z-score amounted to 0.027 in assay [7]; 3.26 in [8]; 0.307 in assay [9]; 2.15 in assay [10]; 1.06 in assay [11]; 2.51 in assay [12]. Besides, the PBM binding z-score worked out at 1.37 in assay [13]; 1.05 in [14]; 4.01 in assay [15]; 2.43 in assay [16]; 0.575 in assay [17]; 0.834 in [18].
